In PubChem BioAssay AID1159580 (chemical genetic matrix, 2015):
Where “and” joins values, the source holds several entries; their conditions need not be identical. Identical values can stand only once. The whole screen tested about 5,500 compounds, of which about 2,000 (36%) were called active. Inconclusive results (about 18%) are left out. No stated cut-off is given here; in the data, active means normalized growth mostly below about 0.91 (no sharp cut-off); inconclusive means no clear call, values can overlap the other calls; inactive means mostly above about 0.92. Some of the results follow.

Test: chemical genetic growth profiling, strain panel (AID 1159580);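 further: tested at 20 µM; growth read once vehicle control cultures reached saturation at 30 °C; 1 = growth at the plate median or of vehicle wells; lower values mean less growth of the strain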
Details: S. cerevisiae deletion strains, growth OD

Measured: normalized growth

CC(CCc1ccccc1)NCC(O)c1ccc(O)c(C(N)=O)c1 (stereo not given)
inactive: locus YAL013W, strain DEP1, hits give low values 1 | locus YAL021C, strain ccr4, hits give low values 1 | locus YAL026C, strain drs2, hits give low values 1.01 | locus YAL030W, strain snc1, hits give low values 0.997 | locus YAL040C, strain CLN3, hits give low values 1.01 | locus YBL061C, strain skt5, hits give low values 1.01 | locus YBR009C, strain hhf1, hits give low values 1 | locus YBR021W, strain FUR4, hits give low values 1.01 | locus YBR023C, strain chs3, hits give low values 1.01 | locus YBR171W, strain sec66, hits give low values 1.01 | locus YBR229C, strain ROT2, hits give low values 1 | locus YBR231C, strain swc5, hits give low values 1.01 | locus YBR279W, strain paf1, hits give low values 1 | locus YCL011C, strain gbp2, hits give low values 1.01 | locus YCL016C, strain dcc1, hits give low values 1.01 | locus YCL029C, strain bik1, hits give low values 1.01 | locus YCL061C, strain MRC1 (second series), hits give low values 1.01 | locus YCL061C, strain MRC1, hits give low values 0.997 | locus YCL069W, strain vba3, hits give low values 1 | locus YCR088W, strain abp1, hits give low values 1.01 | locus YDL005C, strain med2, hits give low values 1.01 | locus YDL035C, strain GPR1, hits give low values 1.01 | locus YDL040C, strain nat1, hits give low values 1.01 | locus YDL074C, strain BRE1, hits give low values 0.977 | locus YDL101C, strain DUN1, hits give low values 1 | locus YDL134C, strain PPH21, hits give low values 1.02 | locus YDL185W, strain tfp1, hits give low values 1.01 | locus YDL192W, strain arf1, hits give low values 1.01 | locus YDR001C, strain nth1, hits give low values 1.01 | locus YDR069C, strain doa4, hits give low values 1.01 | locus YDR101C, strain arx1, hits give low values 0.999 | locus YDR137W, strain rgp1, hits give low values 1.01 | locus YDR150W, strain NUM1, hits give low values 1 | locus YDR159W, strain sac3, hits give low values 1.01 | locus YDR162C, strain NBP2, hits give low values 1.02 | locus YDR195W, strain ref2 1.01 | locus YDR297W, strain sur2, hits give low values 1.01 | locus YDR318W, strain mcm21, hits give low values 1.02 | locus YDR334W, strain swr1, hits give low values 0.99 | locus YDR335W, strain msn5, hits give low values 1 | locus YDR363W, strain ESC2, hits give low values 1 | locus YDR388W, hits give low values 1.02 | locus YDR392W, strain spt3, hits give low values 1 | locus YDR502C, strain sam2, hits give low values 1.01 | locus YEL003W, strain gim4, hits give low values 0.999 | locus YEL037C, strain rad23, hits give low values 1 | locus YEL061C, strain CIN8 (second series), hits give low values 1.01 | locus YEL061C, strain CIN8, hits give low values 0.997 | locus YER002W, strain NOP16, hits give low values 1.03 | locus YER015W, strain faa2, hits give low values 0.997 | locus YER016W, strain bim1, hits give low values 1 | locus YER110C, hits give low values 1.02 | locus YER111C, strain swi4, hits give low values 1.01 | locus YER155C, strain BEM2 (second series), hits give low values 1.01 | locus YER155C, strain BEM2, hits give low values 1 | locus YER167W, strain BCK2, hits give low values 1.02 | locus YFR010W, strain ubp6, hits give low values 1 | locus YGL078C, strain dbp3, hits give low values 1.01 | locus YGL086W, strain mad1, hits give low values 1.01 | locus YGL167C, strain pmr1, hits give low values 1 | locus YGL173C, strain kem1, hits give low values 1.01 | locus YGL227W, strain vid30, hits give low values 1.02 | locus YGL240W, strain doc1, hits give low values 1 | locus YGL248W, strain PDE1, hits give low values 0.992 | locus YGL253W, strain hxk2, hits give low values 1 | locus YGR078C, strain PAC10, hits give low values 0.985 | locus YGR135W, strain pre9, hits give low values 1.05 | locus YGR252W, strain gcn5, hits give low values 0.996 | locus YHR013C, strain ard1, hits give low values 1 | locus YHR027C, strain rpn1, hits give low values 1 | locus YHR030C, strain SLT2, hits give low values 1 and 1.02 | locus YHR079C, strain IRE1 (second series), hits give low values 1.02 | locus YHR079C, strain IRE1, hits give low values 1.04 | locus YHR094C, strain hxt1, hits give low values 1.02 | locus YHR129C, strain ARP1, hits give low values 1.01 | locus YHR142W, strain chs7, hits give low values 1.02 | locus YHR200W, strain rpn10, hits give low values 1.01 | locus YIL066C, strain RNR3, hits give low values 0.995 | locus YIL073C, strain SPO22, hits give low values 1.1 | locus YIL125W, strain kgd1, hits give low values 1.01 | locus YIR030C, strain dcg1, hits give low values 1.03 | locus YJL092W, strain hpr5, hits give low values 1.01 | locus YJL095W, strain BCK1 (second series), hits give low values 1.01 | locus YJL095W, strain BCK1, hits give low values 0.981 and 1.05 | locus YJL115W, strain asf1, hits give low values 1 | locus YJL129C, strain trk1, hits give low values 1 | locus YJL134W, strain LCB3, hits give low values 1 | locus YJL154C, strain vps35, hits give low values 1 | locus YJL164C, strain tpk1, hits give low values 0.996 | locus YJL166W, strain qcr8, hits give low values 1 | locus YJL168C, strain set2, hits give low values 1.01 | locus YJL187C, strain SWE1 (second series), hits give low values 0.983 | locus YJL187C, strain SWE1, hits give low values 1.01 | locus YJR043C, strain POL32, hits give low values 0.986 | locus YJR066W, strain TOR1, hits give low values 0.977
